Results reported in PubChem BioAssay AID1159580 (chemical genetic matrix, 2015).
Where “and” joins values, the source holds several entries; their conditions need not be identical. Equal values may be shown once. Hit rate of the full screen: of about 5,500 compounds, about 2,000 (36%) were called active. Roughly 18% stayed inconclusive and do not appear here. The list shows a part of the results. Values without a mark were called inactive. No stated cut-off is given here; in the data, active means normalized growth mostly below about 0.91 (no sharp cut-off); inconclusive means no clear call, values can overlap the other calls; inactive means mostly above about 0.92.

Assay: chemical genetic growth profiling, strain panel (AID 1159580);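 further: tested at 20 µM; growth read once vehicle control cultures reached saturation at 30 °C; 1 = growth at the plate median or of vehicle wells; lower values mean less growth of the strain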
Conditions: S. cerevisiae deletion strains, growth OD

With CC1[C@H](C)OC(=O)CC(O)CC(O)CC(O)CCC(O)C(O)C[C@]2(O)CC(O)C(C(=O)O)C(CC(OC3O[C@H](C)[C@@H](O)[C@H](N)[C@@H]3O)/C=C/C=C/C=C/C=C/CC/C=C/C=C/[C@H](C)[C@H]1O)O2 (stereo partly specified) the normalized growth (locus YAL013W, strain DEP1, active compounds read low) was 0.0554 (active), the normalized growth (locus YAL021C, strain ccr4, active compounds read low) was 0.186 (active) and the normalized growth (locus YAL026C, strain drs2, active compounds read low) was 0.0661 (active). The normalized growth (locus YAL030W, strain snc1, active compounds read low) was 0.824 (active), the normalized growth (locus YBL061C, strain skt5, active compounds read low) was 0.931 and the normalized growth (locus YBR009C, strain hhf1, active compounds read low) was 0.557 (active). For the same molecule, the normalized growth (locus YBR021W, strain FUR4, active compounds read low) was 0.369 (active), the normalized growth (locus YBR023C, strain chs3, active compounds read low) was 0.918 and the normalized growth (locus YBR171W, strain sec66, active compounds read low) was 0.0858 (active). The normalized growth (locus YBR229C, strain ROT2, active compounds read low) was 0.206 (active), the normalized growth (locus YBR279W, strain paf1, active compounds read low) was 0.982 and the normalized growth (locus YCL011C, strain gbp2, active compounds read low) was 0.223 (active). The normalized growth (locus YCL016C, strain dcc1, active compounds read low) was 0.971, the normalized growth (locus YCL029C, strain bik1, active compounds read low) was 0.425 (active) and the normalized growth (locus YCL069W, strain vba3, active compounds read low) was 0.849 (active). The normalized growth (locus YCR088W, strain abp1, active compounds read low) was 0.0729 (active), the normalized growth (locus YDL005C, strain med2, active compounds read low) was 0.953 and the normalized growth (locus YDL035C, strain GPR1, active compounds read low) was 0.0678 (active). The normalized growth (locus YDL040C, strain nat1, active compounds read low) was 0.995, the normalized growth (locus YDL074C, strain BRE1, active compounds read low) was 0.144 (active) and the normalized growth (locus YDL101C, strain DUN1, active compounds read low) was 0.188 (active). The normalized growth (locus YDL134C, strain PPH21, active compounds read low) was 0.592 (active), the normalized growth (locus YDL185W, strain tfp1, active compounds read low) was 0.0687 (active) and the normalized growth (locus YDL192W, strain arf1, active compounds read low) was 0.133 (active). The normalized growth (locus YDR001C, strain nth1, active compounds read low) was 0.815 (active), the normalized growth (locus YDR069C, strain doa4, active compounds read low) was 0.858 (active) and the normalized growth (locus YDR101C, strain arx1, active compounds read low) was 0.119 (active). The normalized growth (locus YDR137W, strain rgp1, active compounds read low) was 0.914, the normalized growth (locus YDR150W, strain NUM1, active compounds read low) was 0.0676 (active) and the normalized growth (locus YDR159W, strain sac3, active compounds read low) was 1.04. The normalized growth (locus YDR162C, strain NBP2, active compounds read low) was 0.0472 (active), the normalized growth (locus YDR195W, strain ref2) was 0.466 (active) and the normalized growth (locus YDR297W, strain sur2, active compounds read low) was 0.828 (active). The normalized growth (locus YDR318W, strain mcm21, active compounds read low) was 0.194 (active), the normalized growth (locus YDR334W, strain swr1, active compounds read low) was 0.415 (active) and the normalized growth (locus YDR335W, strain msn5, active compounds read low) was 0.904 (active). The normalized growth (locus YDR388W, active compounds read low) was 0.0675 (active), the normalized growth (locus YDR392W, strain spt3, active compounds read low) was 1.11 and the normalized growth (locus YDR502C, strain sam2, active compounds read low) was 0.0781 (active). The normalized growth (locus YEL003W, strain gim4, active compounds read low) was 0.154 (active), the normalized growth (locus YEL037C, strain rad23, active compounds read low) was 0.723 (active) and the normalized growth (locus YEL061C, strain CIN8 (second series), active compounds read low) was 0.815 (active). For the same molecule, the normalized growth (locus YEL061C, strain CIN8, active compounds read low) was 0.0554 (active), the normalized growth (locus YER015W, strain faa2, active compounds read low) was 0.822 (active) and the normalized growth (locus YER016W, strain bim1, active compounds read low) was 0.961. For the same molecule, the normalized growth (locus YER110C, active compounds read low) was 0.188 (active), the normalized growth (locus YER111C, strain swi4, active compounds read low) was 0.959 and the normalized growth (locus YER155C, strain BEM2 (second series), active compounds read low) was 0.633 (active). The normalized growth (locus YER155C, strain BEM2, active compounds read low) was 0.122 (active), the normalized growth (locus YER167W, strain BCK2, active compounds read low) was 0.0855 (active) and the normalized growth (locus YFR010W, strain ubp6, active compounds read low) was 0.137 (active). The normalized growth (locus YGL078C, strain dbp3, active compounds read low) was 0.0582 (active), the normalized growth (locus YGL086W, strain mad1, active compounds read low) was 0.124 (active) and the normalized growth (locus YGL167C, strain pmr1, active compounds read low) was 0.996. For the same molecule, the normalized growth (locus YGL173C, strain kem1, active compounds read low) was 0.799 (active), the normalized growth (locus YGL227W, strain vid30, active compounds read low) was 0.061 (active) and the normalized growth (locus YGL240W, strain doc1, active compounds read low) was 0.537 (active). The normalized growth (locus YGL248W, strain PDE1, active compounds read low) was 0.646 (active), the normalized growth (locus YGL253W, strain hxk2, active compounds read low) was 0.44 (active) and the normalized growth (locus YGR078C, strain PAC10, active compounds read low) was 0.0638 (active). The normalized growth (locus YGR135W, strain pre9, active compounds read low) was 0.0907 (active), the normalized growth (locus YGR229C, strain SMI1, active compounds read low) was 0.0609 (active) and the normalized growth (locus YGR252W, strain gcn5, active compounds read low) was 0.385 (active). The normalized growth (locus YHR013C, strain ard1, active compounds read low) was 1.35 [resistant] (active), the normalized growth (locus YHR027C, strain rpn1, active compounds read low) was 0.77 (active) and the normalized growth (locus YHR030C, strain SLT2, active compounds read low) was 0.179 (active) and 0.0985 (active). The normalized growth (locus YHR079C, strain IRE1 (second series), active compounds read low) was 0.312 (active), the normalized growth (locus YHR079C, strain IRE1, active compounds read low) was 0.102 (active) and the normalized growth (locus YHR094C, strain hxt1, active compounds read low) was 0.302 (active). The normalized growth (locus YHR129C, strain ARP1, active compounds read low) was 0.129 (active), the normalized growth (locus YHR142W, strain chs7, active compounds read low) was 0.658 (active) and the normalized growth (locus YHR200W, strain rpn10, active compounds read low) was 0.0755 (active). The normalized growth (locus YIL066C, strain RNR3, active compounds read low) was 0.51 (active), the normalized growth (locus YIL073C, strain SPO22, active compounds read low) was 0.987 and the normalized growth (locus YIL125W, strain kgd1, active compounds read low) was 0.0583 (active). The normalized growth (locus YIR030C, strain dcg1, active compounds read low) was 0.182 (active), the normalized growth (locus YJL092W, strain hpr5, active compounds read low) was 0.402 (active) and the normalized growth (locus YJL095W, strain BCK1 (second series), active compounds read low) was 0.994. For the same molecule, the normalized growth (locus YJL095W, strain BCK1, active compounds read low) was 0.567 (active) and 0.099 (active), the normalized growth (locus YJL115W, strain asf1, active compounds read low) was 0.887 (active) and the normalized growth (locus YJL129C, strain trk1, active compounds read low) was 1.2 [resistant] (active). For the same molecule, the normalized growth (locus YJL134W, strain LCB3, active compounds read low) was 0.372 (active), the normalized growth (locus YJL154C, strain vps35, active compounds read low) was 0.985 and the normalized growth (locus YJL164C, strain tpk1, active compounds read low) was 0.775 (active). For the same molecule, the normalized growth (locus YJL166W, strain qcr8, active compounds read low) was 0.789 (active), the normalized growth (locus YJL168C, strain set2, active compounds read low) was 0.199 (active) and the normalized growth (locus YJL187C, strain SWE1 (second series), active compounds read low) was 0.168 (active). The normalized growth (locus YJL187C, strain SWE1, active compounds read low) was 0.846 (active), the normalized growth (locus YJR043C, strain POL32, active compounds read low) was 0.0611 (active) and the normalized growth (locus YJR066W, strain TOR1, active compounds read low) was 0.0213 (active). For the same molecule, the normalized growth (locus YJR075W, strain HOC1, active compounds read low) was 0.0672 (active).
